Inconclusive results are not listed. Active and inactive are the calls of the source. The call rests on the fitted dose curve; in most records, active means well fitted curve in the direction sought with a large enough effect; inconclusive means small, poorly fitted or top-dose-only effect, or another doubt; inactive means no such curve, though single readings can be large; an effect the other way counts as inactive or inconclusive.
What was measured:
[1] = molecular target: Rap guanine nucleotide exchange factor 3 (Homo sapiens) (UniProt O95398); experiment: Confirmatory qHTS for antagonist of cAMP-regulated guanine nucleotide exchange factor 3 (EPAC1) (AID 1645880); settings: EPAC1 Rap1B-BODIPY-GDP exchange, fluorescence; activity, negative = inhibition: at 115 µM (top of the series); further: nearly all actives have a fitted effect of over 55% in size; further: potency means the concentration at half of the fitted maximal effect;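 on activity, negative = inhibition: plate controls were DMSO only for no effect and full effect of the ATA control for full effect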
Chain of Rap guanine nucleotide exchange factor 3 (Homo sapiens) (O95398 whole entry, looked up): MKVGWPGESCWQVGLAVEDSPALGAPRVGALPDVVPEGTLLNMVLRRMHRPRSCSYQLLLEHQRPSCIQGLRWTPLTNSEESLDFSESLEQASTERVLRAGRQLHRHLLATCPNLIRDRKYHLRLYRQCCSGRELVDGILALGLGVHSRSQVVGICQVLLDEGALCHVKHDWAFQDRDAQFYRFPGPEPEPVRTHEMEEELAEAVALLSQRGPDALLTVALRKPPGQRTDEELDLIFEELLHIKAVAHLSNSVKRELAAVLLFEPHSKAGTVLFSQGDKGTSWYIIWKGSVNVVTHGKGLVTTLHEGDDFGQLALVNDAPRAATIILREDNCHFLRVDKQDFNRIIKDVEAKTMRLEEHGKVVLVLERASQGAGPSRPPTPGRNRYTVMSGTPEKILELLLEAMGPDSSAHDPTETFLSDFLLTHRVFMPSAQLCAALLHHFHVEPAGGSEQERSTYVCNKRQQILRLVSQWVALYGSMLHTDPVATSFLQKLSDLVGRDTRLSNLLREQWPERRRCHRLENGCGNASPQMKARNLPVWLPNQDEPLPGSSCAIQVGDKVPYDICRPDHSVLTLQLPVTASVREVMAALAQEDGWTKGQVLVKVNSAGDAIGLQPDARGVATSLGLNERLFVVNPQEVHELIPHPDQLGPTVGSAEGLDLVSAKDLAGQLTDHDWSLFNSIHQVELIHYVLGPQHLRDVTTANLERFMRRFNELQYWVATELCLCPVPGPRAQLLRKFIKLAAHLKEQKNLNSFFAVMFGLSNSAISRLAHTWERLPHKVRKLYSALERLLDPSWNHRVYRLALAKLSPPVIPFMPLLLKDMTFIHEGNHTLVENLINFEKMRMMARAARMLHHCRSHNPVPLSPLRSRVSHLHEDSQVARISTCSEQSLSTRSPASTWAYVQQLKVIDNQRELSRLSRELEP
In short: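 Nucleotide exchange uses 100 nM EPAC1, 250 nM RAP1B-BODIPY-GDP and 50 uM GDP, with compounds in a concentration-titration series. After 5 min at room temperature, fluorescence (480 nm ex/540 nm em) is read every 5 min for 30 min. Data are normalized to control ATA and DMSO.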

[2] = molecular target: Rap guanine nucleotide exchange factor 3 (Homo sapiens) (UniProt O95398); experiment: Confirmatory qHTS for agonist of cAMP-regulated guanine nucleotide exchange factor 3 (EPAC1) (AID 1645881); further: nearly all actives have a fitted effect of over 75% in size; further: potency means the concentration at half of the fitted maximal effect;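 on activation: EPAC1 catalysed release of BODIPY-GDP from Rap1B seen as fluorescence loss; 100% = effect of cAMP agonist control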
[3] = molecular target: Rap guanine nucleotide exchange factor 4 (Homo sapiens) (UniProt Q8WZA2); experiment: Confirmatory qHTS for agonist of cAMP-regulated guanine nucleotide exchange factor 4 (EPAC2) (AID 1645884);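 further: nucleotide exchange releases bodipy-GDP from Rap1 and this lowers its fluorescence; nearly all actives have a fitted effect of over 65% in size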; further: potency means the concentration at half of the fitted maximal effect; on activation: on the % scale 0 is the no-effect control and ±100 the full control effect
Chain of Rap guanine nucleotide exchange factor 4 (Homo sapiens) (Q8WZA2 whole entry, looked up): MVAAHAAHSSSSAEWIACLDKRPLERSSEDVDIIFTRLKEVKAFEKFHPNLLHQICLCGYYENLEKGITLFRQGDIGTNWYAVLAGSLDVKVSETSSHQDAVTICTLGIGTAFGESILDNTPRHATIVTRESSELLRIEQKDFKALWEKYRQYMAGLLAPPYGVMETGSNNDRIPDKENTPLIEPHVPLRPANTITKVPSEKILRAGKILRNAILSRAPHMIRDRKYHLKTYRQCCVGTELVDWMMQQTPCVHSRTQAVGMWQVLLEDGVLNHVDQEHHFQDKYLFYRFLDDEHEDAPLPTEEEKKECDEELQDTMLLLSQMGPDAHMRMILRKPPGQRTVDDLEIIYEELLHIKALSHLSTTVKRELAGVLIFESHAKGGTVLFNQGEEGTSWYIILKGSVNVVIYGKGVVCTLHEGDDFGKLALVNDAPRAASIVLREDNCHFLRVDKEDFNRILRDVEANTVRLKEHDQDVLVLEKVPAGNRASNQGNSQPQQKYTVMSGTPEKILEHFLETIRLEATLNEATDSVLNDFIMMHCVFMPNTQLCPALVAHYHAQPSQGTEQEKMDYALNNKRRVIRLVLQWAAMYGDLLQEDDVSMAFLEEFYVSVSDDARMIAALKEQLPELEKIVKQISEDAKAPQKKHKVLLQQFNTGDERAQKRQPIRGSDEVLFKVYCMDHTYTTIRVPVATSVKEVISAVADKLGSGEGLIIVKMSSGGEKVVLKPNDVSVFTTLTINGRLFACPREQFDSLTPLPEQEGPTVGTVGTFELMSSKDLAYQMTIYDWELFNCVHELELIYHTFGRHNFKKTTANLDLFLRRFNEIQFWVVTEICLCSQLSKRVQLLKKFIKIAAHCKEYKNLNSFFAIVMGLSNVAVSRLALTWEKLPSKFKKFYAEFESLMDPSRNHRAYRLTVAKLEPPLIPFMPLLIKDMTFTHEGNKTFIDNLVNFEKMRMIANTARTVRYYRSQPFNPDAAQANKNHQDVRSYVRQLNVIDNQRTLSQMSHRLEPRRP

[4] = molecular target: Rap guanine nucleotide exchange factor 3 (Homo sapiens) (UniProt O95398); experiment: Counterscreen qHTS for antagonist of cAMP-regulated guanine nucleotide exchange factor 3 (EPAC1) (AID 1645888);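 further: fluorescence loss as bound BODIPY-GDP is released from Rap1B; % of control where 0% means no effect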
In short: (§1)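 Measured: fluorescence of BODIPY-GDP bound to Rap1B, which falls as exchange proceeds. Conditions include 50 uM competing GDP, 5 and 30 min reads, and a later cAMP challenge for antagonist detection.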

[5] = molecular target: Rap guanine nucleotide exchange factor 3 (Homo sapiens) (UniProt O95398); experiment: Counterscreen qHTS for agonist of cAMP-regulated guanine nucleotide exchange factor 3 (EPAC1) (AID 1645889); further: nearly all actives have a fitted effect of over 40% in size; further: potency means the concentration at half of the fitted maximal effect; on activation: % of control where 0% means no effect
In short: as §1

Cc1nc(N(C)C)c2sc(=S)n(Cc3ccccc3)c2n1
inactive: Potency [1] | Potency [2] | activation [3] 11.2% [at 17.1 µM, percent relative to cAMP agonist control] | activity change, negative = inhibition [4] -16.2% [at 30.8 µM] | activation [5] 9.98% [at 30.8 µM]

O=C(O)CCSc1nnc(COc2cccc3ccccc23)n1-c1cccc(Cl)c1
inactive: Potency [1] | Potency [2] | Potency [3] | Potency [4] | Potency [5]

Cc1cc2ccccc2cc1C(=O)c1ccccc1
inactive: Potency [1] | Potency [2] | activation [3] 3.89% [at 17.1 µM, percent relative to cAMP agonist control] | activity change, negative = inhibition [4] -19.3% [at 30.8 µM] | activation [5] 5.51% [at 30.8 µM]

CCOC(=O)N/N=C/c1ccc(OCCSc2ccc(Cl)cc2)c(OC)c1
active: activity, negative = inhibition [1] -73.5%
inactive: Potency [2] | Potency [3] | Potency [4] | Potency [5]

CC1CCN(c2ccc3c(c2)S(=O)(=O)c2cccc(C(=O)NC4CCCCC4)c2C3=O)CC1
active: Potency [2] 89.1 µM | Potency [3] 100 µM | Potency [5] 50.1 µM
inactive: Potency [1] | Potency [4]

CC(=O)OC1CSC2c3ccccc3C(=O)N2Cc2sccc21 (stereo not given)
inactive: Potency [1] | Potency [2] | Potency [3] | Potency [4] | Potency [5]

O=C(O)c1ccccc1NS(=O)(=O)c1ccc(N/N=C/c2cccc(O)c2O)c([N+](=O)[O-])c1
inactive: Potency [2] | Potency [3] | Potency [4] | Potency [5]
active: Potency [1] 9.53 µM

O=C(Cc1ccccc1)Nn1c(O)c(/C=C2\C=Nc3ccccc32)sc1=S
inactive: Potency [1] | Potency [4]
active: Potency [2] 112 µM | Potency [3] 100 µM | Potency [5] 39.8 µM

COc1cc(SC)ccc1C(=O)Nc1c(C)cccc1C
inactive: Potency [1] | Potency [2] | activation [3] -7.76% [at 17.1 µM, percent relative to cAMP agonist control] | activity change, negative = inhibition [4] -15.6% [at 30.8 µM] | activation [5] 6.15% [at 30.8 µM]

CC1CCN(c2oc(-c3ccccc3F)nc2C#N)CC1
inactive: Potency [1] | Potency [2] | Potency [3] | Potency [4] | Potency [5]

CCOc1nc(-c2ccccc2)c2cc(C)ccc2n1
inactive: Potency [1] | Potency [2] | Potency [3] | Potency [4] | Potency [5]

COc1ccc(OC)c(NC(=O)C2(C)CCN2Cc2ccsc2)c1 (stereo not given)
inactive: Potency [1] | Potency [2] | Potency [3] | Potency [4] | Potency [5]

Cc1ccc(C(C)C)c(OCc2ccc(C(=O)N/N=C/c3ccc(O)c(O)c3)cc2)c1
inactive: Potency [2] | Potency [3] | Potency [4] | Potency [5]
active: Potency [1] 33.8 µM

Cc1nnc(SCc2ccccc2CSc2nnc(C)s2)s1
inactive: Potency [1] | Potency [2] | Potency [3] | Potency [4] | Potency [5]
